Reference: PubChem BioAssay (NCATS)
Inconclusive results are not listed. The source made the active and inactive calls. Unless noted, the call rests on the fitted dose curve; in most records, active means well fitted curve in the direction sought with a large enough effect; inconclusive means small, poorly fitted or top-dose-only effect, or another doubt; inactive means no such curve, though single readings can be large; an effect the other way counts as inactive or inconclusive.

Key:
[1] = target: ATP-dependent 6-phosphofructokinase (Trypanosoma brucei brucei) (UniProt O15648); experiment: qHTS Assay to Find Inhibitors of T. brucei phosphofructokinase: hit validation (AID 492961);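 further: luminescence reports ADP formed as PFK phosphorylates fructose-6-phosphate with ATP; series mostly up to about 51 µM; on the % scale 0 is the no-effect control and ±100 the full control effect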
Outline: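 Compounds titrated; %activity normalized to 0x and 1x enzyme controls, curve-fitted. Readout: ADP-Glo luminescence after 45 min room-temperature reaction of 1.25 nM PFK, 0.1 mM ATP, 0.5 mM F6P, pH 8.0.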

[2] = target: D(1A) dopamine receptor (Homo sapiens) (UniProt P21728); experiment: HTS Assay for Allosteric Agonists of the Human D1 Dopamine Receptor: Primary Screen for Agonists (AID 488981); further: 0% is about no effect
Outline: (§1)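 Tetracycline-induced HEK293 Trex D1 cells with forced coupling to calcium, loaded with no-wash calcium dye; kinetic fluorescence read 180 s after compound addition for agonism, then a further 180 s after an EC20 dopamine challenge for potentiation.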

[3] = target: D(1A) dopamine receptor (Homo sapiens) (UniProt P21728); experiment: HTS Assay for Allosteric Agonists of the Human D1 Dopamine Receptor: Primary Screen for Potentiators (AID 488982); further: 0% is about no effect
Outline: as §1

[4] = target: D(1A) dopamine receptor (Homo sapiens) (UniProt P21728); experiment: HTS Assay for Allosteric Agonists of the Human D1 Dopamine Receptor: Primary Screen for Antagonists (AID 488983);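 further: calcium flux response to an EC80 dopamine challenge measured with no-wash dye; on the % scale 0 is the no-effect control and ±100 the full control effect; nearly all actives have a fitted effect of over 65% in size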
Outline: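 In this primary screen, compounds are applied to calcium-dye-loaded HEK293 T-REx cells with force-coupled D1 expression induced overnight at 30 C. An EC80 of dopamine follows the 180 s compound phase, and calcium is monitored for a further 180 s.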

[5] = Validation screen for small molecules that induce genotoxicity in human embryonic kidney (HEK293T) cells expressing luciferase-tagged ELG1 (AID 493106); further: 0% is about no effect
Outline: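 In this validation screen, increased ELG1-luciferase signal flags compounds causing genetic stress. HEK293T reporter cells are treated 16 hr (37 °C, 5% CO2), developed with ONE-Glo for 30 min at room temperature, and imaged on a CCD-based reader.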

[6] = target: ATPase family AAA domain-containing protein 5 (Homo sapiens) (UniProt Q96QE3); experiment: Validation screen for small molecules that inhibit ELG1-dependent DNA repair in human embryonic kidney (HEK293T) cells expressing luciferase-tagged ELG1 (AID 493107);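 further: cells co-treated with the DNA-damaging agent 5-fluorouridine alongside compound; series mostly up to about 46 µM; on the % scale 0 is the no-effect control and ±100 the full control effect; inhibitors lower the ELG1-luciferase luminescence signal; nearly all actives have a fitted effect of over 70% in size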
Outline: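 Compounds reducing 5-fluorouridine-driven ELG1-luciferase signal in HEK293T cells were scored; exposure lasted 16 hr at 37 °C with luminescence detected via ONE-Glo.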

[7] = Nrf2 qHTS screen for inhibitors: Validation (AID 493153; active means well fitted inhibition curve with a large enough effect in the main read-out, with a control signal flat, not every such curve was filed as active); conditions: viability change: measured here: cytotoxicity max response
Outline: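 In this counterscreened reporter format, each well gives two signals: CellTiter-Fluor fluorescence for cytotoxicity and ARE-luciferase luminescence for Nrf2 function. A549 ARE_Fluc cells in 5% FBS OPTI-MEM were exposed to compound titrations for 18-24 h.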

[8] = qHTS for Inhibitors of Cell Surface uPA Generation: Validation Assay (AID 493164);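 further: RAW 264.7 macrophage cells exposed to compound for 18 h; 0% is about no effect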
Outline: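 Compounds are titrated over seven points (2.45 nM–38.3 uM final) onto pre-plated RAW 264.7 cells and incubated for 18 h. Retained intracellular ATP, measured with ATP-Lite, indicates blocked lethal factor entry.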

[9] = target: Thyrotropin receptor (Homo sapiens) (UniProt P16473); experiment: qHTS Assay for Antagonists of the Thyroid Stimulating Hormone Receptor (AID 488980); further: series mostly up to about 58 µM; 0% is about no effect
Outline: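 Readout is cAMP by HTRF competition between cellular cAMP and cAMP-d2 for a cryptate-labelled antibody. Antagonism was assessed in TSHR-transfected HEK293 cells stimulated with 4 nM TSH (EC80, final) in the presence of RO 20-1724.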

[10] = target: Galactokinase (Homo sapiens) (UniProt P51570); experiment: qHTS Validation Assay for Inhibitors of Human Galactokinase (GALK) (AID 493189); further: 0% is about no effect
Outline: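 5 nM GALK / 100 uM galactose / 35 uM ATP, 20 mM HEPES pH8.0, 5 mM MgCl2, 60 mM NaCl, 1 mM DTT, 0.01% BSA (final). RT 1 h; Kinase-Glo Plus luminescence.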

ATP-dependent 6-phosphofructokinase (Trypanosoma brucei brucei), sequence (O15648 whole entry, looked up): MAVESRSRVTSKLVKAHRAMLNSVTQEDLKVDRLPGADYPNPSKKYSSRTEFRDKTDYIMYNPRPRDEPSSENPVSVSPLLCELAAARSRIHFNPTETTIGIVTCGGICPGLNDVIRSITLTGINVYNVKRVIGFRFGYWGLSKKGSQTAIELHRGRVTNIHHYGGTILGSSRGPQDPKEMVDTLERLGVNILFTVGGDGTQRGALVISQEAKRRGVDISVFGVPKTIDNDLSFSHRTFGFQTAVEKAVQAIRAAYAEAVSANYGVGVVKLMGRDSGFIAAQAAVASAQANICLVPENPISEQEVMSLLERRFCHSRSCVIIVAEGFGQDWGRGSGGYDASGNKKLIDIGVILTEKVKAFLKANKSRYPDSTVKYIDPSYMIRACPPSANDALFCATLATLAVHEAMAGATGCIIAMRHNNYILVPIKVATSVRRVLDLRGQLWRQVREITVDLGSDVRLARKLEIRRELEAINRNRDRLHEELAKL
D(1A) dopamine receptor (Homo sapiens), sequence (P21728 whole entry, looked up): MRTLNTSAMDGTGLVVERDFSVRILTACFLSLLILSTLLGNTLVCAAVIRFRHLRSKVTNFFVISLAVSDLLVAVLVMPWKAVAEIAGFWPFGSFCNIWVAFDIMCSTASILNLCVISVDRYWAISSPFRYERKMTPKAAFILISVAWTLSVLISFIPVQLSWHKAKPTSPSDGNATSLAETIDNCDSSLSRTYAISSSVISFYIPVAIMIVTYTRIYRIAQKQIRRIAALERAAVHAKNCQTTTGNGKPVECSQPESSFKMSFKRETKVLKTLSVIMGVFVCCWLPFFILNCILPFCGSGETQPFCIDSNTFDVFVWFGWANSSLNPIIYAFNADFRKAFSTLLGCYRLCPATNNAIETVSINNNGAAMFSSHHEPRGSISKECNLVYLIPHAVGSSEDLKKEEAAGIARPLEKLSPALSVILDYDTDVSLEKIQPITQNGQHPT
ATPase family AAA domain-containing protein 5 (Homo sapiens), sequence (Q96QE3 whole entry, looked up, the tested form may be a part): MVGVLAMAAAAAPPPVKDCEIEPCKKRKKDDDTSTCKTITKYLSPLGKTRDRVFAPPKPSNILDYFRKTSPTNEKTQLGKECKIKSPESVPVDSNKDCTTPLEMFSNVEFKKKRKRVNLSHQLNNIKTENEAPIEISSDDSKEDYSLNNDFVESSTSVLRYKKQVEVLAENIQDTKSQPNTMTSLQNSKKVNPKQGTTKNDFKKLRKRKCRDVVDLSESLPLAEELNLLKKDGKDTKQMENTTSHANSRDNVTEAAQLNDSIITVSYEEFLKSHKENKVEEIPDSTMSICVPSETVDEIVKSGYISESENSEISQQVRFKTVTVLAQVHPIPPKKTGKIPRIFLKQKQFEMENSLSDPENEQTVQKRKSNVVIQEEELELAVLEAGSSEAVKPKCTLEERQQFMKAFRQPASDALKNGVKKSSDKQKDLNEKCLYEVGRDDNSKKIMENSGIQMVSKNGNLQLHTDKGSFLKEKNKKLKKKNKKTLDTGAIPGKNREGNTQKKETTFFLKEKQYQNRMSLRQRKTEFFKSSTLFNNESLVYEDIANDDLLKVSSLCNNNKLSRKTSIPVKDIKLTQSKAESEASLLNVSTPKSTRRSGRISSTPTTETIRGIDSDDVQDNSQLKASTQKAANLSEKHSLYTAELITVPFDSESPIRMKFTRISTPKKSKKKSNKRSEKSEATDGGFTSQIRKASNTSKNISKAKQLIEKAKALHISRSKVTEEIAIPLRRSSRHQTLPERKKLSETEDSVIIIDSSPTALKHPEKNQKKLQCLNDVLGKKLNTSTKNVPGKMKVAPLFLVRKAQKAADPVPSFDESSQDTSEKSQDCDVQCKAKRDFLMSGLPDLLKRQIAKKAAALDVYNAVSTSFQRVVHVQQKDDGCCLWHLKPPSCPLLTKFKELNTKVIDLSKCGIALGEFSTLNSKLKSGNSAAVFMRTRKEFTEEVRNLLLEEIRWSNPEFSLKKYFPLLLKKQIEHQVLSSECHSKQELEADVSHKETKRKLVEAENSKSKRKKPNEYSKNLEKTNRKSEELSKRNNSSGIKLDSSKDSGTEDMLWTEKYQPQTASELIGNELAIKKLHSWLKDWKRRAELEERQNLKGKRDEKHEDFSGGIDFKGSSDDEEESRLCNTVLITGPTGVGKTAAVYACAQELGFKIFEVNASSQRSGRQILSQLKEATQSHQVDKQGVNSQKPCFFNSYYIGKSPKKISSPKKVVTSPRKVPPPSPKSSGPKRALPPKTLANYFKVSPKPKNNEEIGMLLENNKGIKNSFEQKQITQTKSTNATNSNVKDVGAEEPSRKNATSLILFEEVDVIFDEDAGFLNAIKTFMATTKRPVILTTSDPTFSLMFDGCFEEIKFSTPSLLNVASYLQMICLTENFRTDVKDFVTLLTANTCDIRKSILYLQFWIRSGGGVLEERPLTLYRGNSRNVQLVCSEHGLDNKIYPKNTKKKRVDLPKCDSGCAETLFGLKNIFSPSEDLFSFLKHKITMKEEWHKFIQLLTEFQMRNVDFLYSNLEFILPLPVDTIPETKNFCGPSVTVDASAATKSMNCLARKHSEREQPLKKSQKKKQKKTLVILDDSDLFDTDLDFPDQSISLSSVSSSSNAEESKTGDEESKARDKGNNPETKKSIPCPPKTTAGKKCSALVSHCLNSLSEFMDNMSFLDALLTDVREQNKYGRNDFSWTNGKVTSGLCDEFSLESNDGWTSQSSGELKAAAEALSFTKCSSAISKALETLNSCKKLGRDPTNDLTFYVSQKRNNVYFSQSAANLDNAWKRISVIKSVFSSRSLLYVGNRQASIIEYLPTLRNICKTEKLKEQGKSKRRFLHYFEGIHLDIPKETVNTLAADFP
Galactokinase (Homo sapiens), sequence (P51570 whole entry, looked up): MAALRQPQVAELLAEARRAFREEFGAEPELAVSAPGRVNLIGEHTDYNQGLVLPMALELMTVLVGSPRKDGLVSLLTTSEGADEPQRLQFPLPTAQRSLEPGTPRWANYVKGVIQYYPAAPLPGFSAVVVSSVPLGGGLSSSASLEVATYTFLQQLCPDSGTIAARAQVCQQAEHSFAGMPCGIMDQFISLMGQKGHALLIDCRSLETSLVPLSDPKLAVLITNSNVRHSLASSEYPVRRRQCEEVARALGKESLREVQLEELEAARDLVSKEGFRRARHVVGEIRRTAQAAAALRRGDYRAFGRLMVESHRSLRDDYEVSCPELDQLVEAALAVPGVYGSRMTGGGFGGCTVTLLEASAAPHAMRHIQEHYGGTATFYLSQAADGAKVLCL
Thyrotropin receptor (Homo sapiens), sequence (P16473 whole entry, looked up): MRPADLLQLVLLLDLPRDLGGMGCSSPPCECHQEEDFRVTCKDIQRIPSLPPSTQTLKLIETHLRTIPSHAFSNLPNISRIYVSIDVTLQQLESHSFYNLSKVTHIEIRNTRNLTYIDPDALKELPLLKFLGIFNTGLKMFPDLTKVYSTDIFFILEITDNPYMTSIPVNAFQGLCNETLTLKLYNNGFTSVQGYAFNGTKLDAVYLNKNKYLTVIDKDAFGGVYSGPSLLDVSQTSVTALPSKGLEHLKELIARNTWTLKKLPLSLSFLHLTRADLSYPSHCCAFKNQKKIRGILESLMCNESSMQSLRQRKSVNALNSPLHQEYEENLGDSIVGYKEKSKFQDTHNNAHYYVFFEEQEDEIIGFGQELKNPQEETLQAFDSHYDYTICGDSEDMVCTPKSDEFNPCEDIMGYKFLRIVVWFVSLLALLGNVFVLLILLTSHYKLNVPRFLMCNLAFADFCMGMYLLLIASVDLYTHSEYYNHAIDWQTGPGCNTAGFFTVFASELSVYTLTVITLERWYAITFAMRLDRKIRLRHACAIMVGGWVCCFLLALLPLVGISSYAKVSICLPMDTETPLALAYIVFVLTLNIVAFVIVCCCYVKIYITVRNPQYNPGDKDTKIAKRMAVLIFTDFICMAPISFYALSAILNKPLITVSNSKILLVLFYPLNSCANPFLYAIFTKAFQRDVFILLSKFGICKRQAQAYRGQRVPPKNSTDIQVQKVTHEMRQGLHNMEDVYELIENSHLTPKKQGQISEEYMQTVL

In the case of OCC(O)C(O)C(O)CO (configuration not stated), the outcome [1] was “inactive”.
For CCCCCCCCCCCC(CC1OC(=O)C1CCCCCC)OC(=O)C(CC(C)C)NC=O (configuration not stated), the outcome [1] was “inactive”.
In the case of O=c1[nH]c(=O)n([C@H]2C[C@@H](O)[C@@H](CO)O2)cc1C=CBr, the outcome [2] was “inactive”, the outcome [3] was “inactive” and the outcome [4] was “inactive”. For the same compound, the outcome [5] was “inactive”, the outcome [6] was “inactive” and the outcome [7] was “inactive”. For the same compound, the viability change [7] was 1.21% and the outcome [8] was “inactive”.
In the case of CCC(C(=O)O)C1CCC(C)C(C(C)C(O)C(C)C(=O)C(CC)C2OC3(C=CC(O)[C@@]4(CC[C@](C)(C5CC[C@@](O)(CC)C(C)O5)O4)O3)C(C)CC2C)O1 (some centres not stated), the outcome [1] was “inactive”.
In the case of COc1ccc([C@@H]2CNC(=O)C2)cc1OC1CCCC1, the outcome [1] was “inactive”.
In the case of CN[C@H](CC(C)C)C(=O)N[C@H]1C(=O)N[C@@H](CC(N)=O)C(=O)N[C@@H]2C(=O)N[C@H]3C(=O)N[C@H](C(=O)N[C@H](C(=O)O)c4cc(O)cc(O)c4-c4cc3ccc4O)[C@H](O)c3ccc(c(Cl)c3)Oc3cc2cc(c3O[C@@H]2O[C@H](CO)[C@@H](O)[C@H](O)[C@@H]2O[C@H]2C[C@](C)(N)[C@H](O)[C@H](C)O2)Oc2ccc(cc2Cl)[C@H]1O, the outcome [2] was “inactive”, the outcome [3] was “inactive” and the outcome [4] was “inactive”. The outcome [5] was “inactive”, the outcome [6] was “inactive” and the outcome [7] was “inactive”. For the same compound, the viability change [7] was -4.03% and the outcome [8] was “inactive”.
With COc1ccc2cc([S+]([O-])Cc3ncc(C)c(OC)c3C)nc2c1 the outcome [2] was “inactive”, the outcome [3] was “inactive” and the outcome [4] was “inactive”. The outcome [5] was “inactive”, the outcome [6] was “inactive” and the outcome [7] was “inactive”. For the same compound, the viability change [7] was -3.22% and the outcome [8] was “inactive”.
With COc1ccc2c(c1OC)C(=O)OC2[C@H]1c2c(cc3c(c2OC)OCO3)CCN1C (some centres not stated) the outcome [1] was “inactive”.
With N=c1ccn2c(n1)O[C@H]1[C@@H](O)[C@@H](CO)O[C@H]12 the outcome [9] was “inactive” and the outcome [10] was “inactive”.
For Nc1nc2c(c(=O)[nH]1)N(C=O)[C@H](CNc1ccc(C(=O)N[C@@H](CCC(=O)O)C(=O)O)cc1)CN2, the outcome [1] was “inactive”.
